Results on five compounds are retold here after PubChem BioAssay.

Assay [1] in a line: small molecules captured by biotinylated probe aFSTL3 – biochemical, small-molecule microarray, fluorescence 635/667, stem cell growth factor project, primary screen (AID 1064).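 Further: measures binding of the biotinylated anti-FSTL3 antibody to printed compounds.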 Conditions: higher = more signal.
Assay [2] can be described thus: binders from COS7 lysate, DM2A8 probe, primary screen, torsin A project, cell lysate, small-molecule microarray, fluorescence 635/667 (AID 1065). Conditions: higher = more signal, COS7 lysate expressing mutant human TOR1A.
A short description of assay [3]: small molecules captured by biotinylated probe aFGF2 – biochemical, small-molecule microarray, fluorescence 635/667, stem cell growth factor project, primary screen (AID 1067).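 Further: measures binding of biotinylated aFGF2 protein to printed compounds on slides; z-score merges feature fluorescence and signal-to-noise across triplicate slides.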 The settings on record: higher = more signal.
Assay [4] can be described thus: small molecules captured by biotinylated probe aFGF10 – biochemical, small-molecule microarray, fluorescence 635/667, stem cell growth factor project, primary screen (AID 1071).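 Further: score merges 667 nm spot intensity and signal to noise from triplicate slides.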 The settings on record: higher = more signal.
Assay [5] concerns the target Neurogenic locus notch homolog protein 2 (Homo sapiens) (UniProt Q04721). In words: small molecules binding Notch2 protein – biochemical, small-molecule microarray, 635 nm fluorescence, stem cell growth factors, primary screen (AID 1073). The settings on record: higher = more signal.
Assay [6] concerns the target Pro-neuregulin-1, membrane-bound isoform (Homo sapiens) (UniProt Q02297). In words: small molecules binding neuregulin-1 protein – biochemical, small-molecule microarray, fluorescence 635/667, psychiatric disease protein project, primary screen (AID 1075).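 Further: score combines 667 nm spot fluorescence with signal to noise.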 Conditions: NRG1 binding, 635 nm fluorescence, higher = more signal.
In assay [7] the test system is Neuregulin-1 EGF-like domain. The experiment in a line: small molecules binding NRG1 EGF domain – biochemical, small-molecule microarray, 635 nm fluorescence, primary screen (AID 1081).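 Further: binding of the protein to compounds printed on small-molecule microarray slides.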 Conditions: higher = more signal.
A short description of assay [8]: FRG1 expression reporter modulators in myotubes – cell-based, C2C12 myotubes, firefly/Renilla luciferase, luminescence, FRG1 inhibition for FSHD, primary screen (AID 1084). The settings on record: FRG1 promoter luciferase, higher = more signal, called active from +8 up or from −8 down.
Assay [9] is described as follows: small molecules captured by biotinylated probe aFST – biochemical, small-molecule microarray, fluorescence 635/667, stem cell growth factor project, primary screen (AID 1086).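 Further: score merges 667 nm fluorescence with signal-to-noise of each printed compound spot.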 The settings on record: higher = more signal.
Assay [10] in a line: binders of probe aHhip on microarray, primary screen, stem cell growth factor project, biochemical, small-molecule microarray, fluorescence 635/667 (AID 1087).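 Further: score merges spot fluorescence at 667nm with spot signal to noise ratio.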 Conditions: higher = more signal.
In assay [11] the test system is PRMT1 (protein arginine N-methyltransferase 1). The experiment in a line: small molecules binding arginine methyltransferase PRMT1 – biochemical, small-molecule microarray, 635 nm fluorescence, primary screen (AID 1088).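 Further: binding of Prmt1 protein to compounds spotted on small-molecule microarray slides.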 The settings on record: higher = more signal.
A short description of assay [12]: growth effects on S. cerevisiae YJM789 – YJM789 clinical isolate, OD600, 24 h, basal, primary screen (AID 1089).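 Further: growth of clinical yeast isolate S. cerevisiae YJM 789 seeded 1000 cells per well; test concentration not given here.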 The settings on record: higher = more signal, called active from +8 up or from −8 down.
The nature of assay [13]: S. pombe growth modifiers, basal conditions – strain 972, OD600, 24 h, no modulator, primary screen (AID 1090).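 Further: basal condition with compound alone and no growth modifier present; test concentration not given here.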 Conditions: S. pombe 972 growth, higher = more signal, called active from +8 up or from −8 down.
A short description of assay [14]: budding yeast growth modifiers under rapamycin – strain BY4716, OD600, 96 h, primary screen (AID 1091). Further: test concentration not given here. The settings on record: S. cerevisiae BY4716 + rapamycin, higher = more signal, called active from +8 up or from −8 down.
Assay [15] has as its target Torsin-1A-interacting protein 2 (Homo sapiens) (UniProt Q8NFQ8). In words: small molecules binding lysate-expressed LULL1 – cell lysate, human LULL1 lysate, 635/667 nm fluorescence, primary screen (AID 1092).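 Further: probe is lysate of COS7 cells overexpressing human LULL1; score merges per-feature 667 nm fluorescence with signal-to-noise.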 The settings on record: small-molecule microarray, hLULL1 lysate binding, 635 nm fluorescence; higher = more signal.
Assay [16] can be described thus: optical density change of DRC41 E. coli – strain DRC41, OD650, 24 h, E. coli filamentation project, primary screen (AID 1093).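 Further: MC1000 strain lacking acrAB efflux and sulA so SOS filamentation is blocked; test concentration not given here.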 Conditions: E. coli DRC41 growth, higher = more signal, called active from +8 up or from −8 down.
Assay [17] in a line: probe aLefty2 binding to arrayed compounds – biochemical, biotinylated probe, 635/667 nm fluorescence, primary screen (AID 1094).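 Further: score merges spot fluorescence near 667 nm with spot signal-to-noise ratio.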 The settings on record: small-molecule microarray, higher = more signal.
In assay [18] the test system is Noggin (protein binding on small-molecule microarray). The experiment in a line: small molecules binding Noggin protein – biochemical, 635/667 nm fluorescence, primary screen (AID 1095).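 Further: score merges 667 nm feature fluorescence with signal to noise over triplicate slides.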 The settings on record: 635 nm fluorescence, higher = more signal.
Assay [19] concerns the target Neurogenic locus notch homolog protein 3 (Homo sapiens) (UniProt Q9UM47). In words: small molecules binding NOTCH3 protein – biochemical, 635/667 nm fluorescence, primary screen (AID 1096). The settings on record: small-molecule microarray, 635 nm fluorescence, higher = more signal.
Assay [20] is described as follows: probe aEGFR binding to arrayed compounds – biochemical, biotinylated probe, 635/667 nm fluorescence, primary screen (AID 1097).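 Further: probe is a biotinylated anti-EGFR antibody binding compounds printed on slides; score combines fluorescence near 667 nm and signal to noise of each spot.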 The settings on record: small-molecule microarray, higher = more signal.

Activity calls are given as the source filed them.

Sequence of Neurogenic locus notch homolog protein 3 (Homo sapiens) (Q9UM47 whole entry, looked up): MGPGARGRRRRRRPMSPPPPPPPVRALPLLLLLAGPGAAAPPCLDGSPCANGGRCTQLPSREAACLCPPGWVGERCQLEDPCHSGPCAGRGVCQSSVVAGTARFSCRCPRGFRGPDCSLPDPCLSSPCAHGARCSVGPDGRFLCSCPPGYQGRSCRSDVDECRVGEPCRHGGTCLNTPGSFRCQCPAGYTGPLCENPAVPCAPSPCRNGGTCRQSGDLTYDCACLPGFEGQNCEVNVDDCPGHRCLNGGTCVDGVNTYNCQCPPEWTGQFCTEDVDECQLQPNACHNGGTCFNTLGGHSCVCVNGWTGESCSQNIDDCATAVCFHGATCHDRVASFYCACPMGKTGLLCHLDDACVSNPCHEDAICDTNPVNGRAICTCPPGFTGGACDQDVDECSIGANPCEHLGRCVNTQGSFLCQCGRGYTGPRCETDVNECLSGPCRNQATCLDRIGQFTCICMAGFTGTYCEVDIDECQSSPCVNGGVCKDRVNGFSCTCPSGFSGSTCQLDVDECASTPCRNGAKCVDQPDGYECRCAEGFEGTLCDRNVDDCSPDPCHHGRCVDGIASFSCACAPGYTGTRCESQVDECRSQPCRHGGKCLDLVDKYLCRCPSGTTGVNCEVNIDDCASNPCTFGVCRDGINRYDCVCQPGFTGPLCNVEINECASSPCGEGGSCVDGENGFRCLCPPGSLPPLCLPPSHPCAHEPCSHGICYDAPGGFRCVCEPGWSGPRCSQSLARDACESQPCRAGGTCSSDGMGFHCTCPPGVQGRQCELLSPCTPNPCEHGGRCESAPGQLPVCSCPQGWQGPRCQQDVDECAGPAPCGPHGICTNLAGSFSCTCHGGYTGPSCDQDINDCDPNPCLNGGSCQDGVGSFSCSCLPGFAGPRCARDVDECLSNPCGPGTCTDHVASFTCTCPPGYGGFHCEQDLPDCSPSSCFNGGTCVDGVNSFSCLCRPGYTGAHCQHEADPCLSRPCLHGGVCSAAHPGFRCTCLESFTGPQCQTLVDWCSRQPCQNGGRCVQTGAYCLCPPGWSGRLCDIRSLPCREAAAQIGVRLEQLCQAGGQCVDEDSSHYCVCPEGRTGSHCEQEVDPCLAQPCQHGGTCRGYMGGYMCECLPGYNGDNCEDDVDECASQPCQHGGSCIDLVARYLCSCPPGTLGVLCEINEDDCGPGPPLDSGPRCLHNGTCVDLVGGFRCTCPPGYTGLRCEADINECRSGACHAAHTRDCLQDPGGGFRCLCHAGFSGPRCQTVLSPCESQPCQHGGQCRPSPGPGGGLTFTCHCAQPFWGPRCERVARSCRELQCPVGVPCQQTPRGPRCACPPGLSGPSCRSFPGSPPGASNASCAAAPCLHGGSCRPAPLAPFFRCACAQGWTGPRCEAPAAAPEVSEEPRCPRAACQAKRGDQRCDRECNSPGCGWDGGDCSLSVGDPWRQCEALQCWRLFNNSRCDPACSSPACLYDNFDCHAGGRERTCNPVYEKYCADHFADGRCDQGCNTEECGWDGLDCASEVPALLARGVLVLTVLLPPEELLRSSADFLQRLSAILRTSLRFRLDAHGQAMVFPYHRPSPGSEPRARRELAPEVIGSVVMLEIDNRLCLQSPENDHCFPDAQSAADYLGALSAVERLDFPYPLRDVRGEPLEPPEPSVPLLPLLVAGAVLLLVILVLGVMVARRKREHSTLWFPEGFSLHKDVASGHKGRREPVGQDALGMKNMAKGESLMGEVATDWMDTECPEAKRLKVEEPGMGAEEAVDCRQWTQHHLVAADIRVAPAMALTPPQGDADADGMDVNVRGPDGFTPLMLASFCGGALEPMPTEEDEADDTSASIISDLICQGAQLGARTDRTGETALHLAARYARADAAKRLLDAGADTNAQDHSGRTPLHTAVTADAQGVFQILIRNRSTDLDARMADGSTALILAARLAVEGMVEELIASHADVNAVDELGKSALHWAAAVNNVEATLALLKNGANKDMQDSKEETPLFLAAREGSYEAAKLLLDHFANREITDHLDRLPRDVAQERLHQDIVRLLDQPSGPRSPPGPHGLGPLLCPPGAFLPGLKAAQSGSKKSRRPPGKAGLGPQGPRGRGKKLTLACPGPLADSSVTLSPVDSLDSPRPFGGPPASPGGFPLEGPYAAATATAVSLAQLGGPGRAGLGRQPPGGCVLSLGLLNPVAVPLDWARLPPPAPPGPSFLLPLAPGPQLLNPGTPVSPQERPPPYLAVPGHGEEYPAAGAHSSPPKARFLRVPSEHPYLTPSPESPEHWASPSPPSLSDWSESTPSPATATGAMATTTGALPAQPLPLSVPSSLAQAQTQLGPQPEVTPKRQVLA
Sequence of Pro-neuregulin-1, membrane-bound isoform (Homo sapiens) (Q02297 whole entry, looked up, the tested form may be a part, canonical isoform): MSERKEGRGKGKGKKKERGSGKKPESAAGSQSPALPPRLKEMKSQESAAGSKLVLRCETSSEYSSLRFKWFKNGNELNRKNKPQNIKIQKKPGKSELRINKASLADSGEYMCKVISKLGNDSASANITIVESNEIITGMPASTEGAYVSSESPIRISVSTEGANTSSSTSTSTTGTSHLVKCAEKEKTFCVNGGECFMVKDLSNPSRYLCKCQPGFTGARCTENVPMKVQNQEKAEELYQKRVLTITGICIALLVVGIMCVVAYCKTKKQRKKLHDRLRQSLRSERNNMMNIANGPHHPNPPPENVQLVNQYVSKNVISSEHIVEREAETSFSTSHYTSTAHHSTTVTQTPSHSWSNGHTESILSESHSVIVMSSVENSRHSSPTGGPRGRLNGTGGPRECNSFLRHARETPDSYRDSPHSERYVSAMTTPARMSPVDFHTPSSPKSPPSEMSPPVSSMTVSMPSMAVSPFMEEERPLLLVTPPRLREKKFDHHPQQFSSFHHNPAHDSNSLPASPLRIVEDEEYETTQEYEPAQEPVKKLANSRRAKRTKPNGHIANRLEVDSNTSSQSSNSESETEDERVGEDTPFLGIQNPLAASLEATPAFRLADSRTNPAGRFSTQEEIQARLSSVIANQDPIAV
Sequence of Torsin-1A-interacting protein 2 (Homo sapiens) (Q8NFQ8 whole entry, looked up): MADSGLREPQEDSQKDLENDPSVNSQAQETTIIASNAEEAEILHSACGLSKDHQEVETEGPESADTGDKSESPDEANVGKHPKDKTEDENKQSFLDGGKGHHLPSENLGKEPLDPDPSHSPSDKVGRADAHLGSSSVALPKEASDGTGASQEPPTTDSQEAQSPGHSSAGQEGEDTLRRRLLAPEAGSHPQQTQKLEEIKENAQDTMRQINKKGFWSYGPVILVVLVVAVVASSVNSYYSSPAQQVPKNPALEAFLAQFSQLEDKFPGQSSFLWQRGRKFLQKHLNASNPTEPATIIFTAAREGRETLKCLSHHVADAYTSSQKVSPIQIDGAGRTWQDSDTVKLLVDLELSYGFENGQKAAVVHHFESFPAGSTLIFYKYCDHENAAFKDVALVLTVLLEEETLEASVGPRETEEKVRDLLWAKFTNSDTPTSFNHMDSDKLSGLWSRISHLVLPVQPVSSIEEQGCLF

`COc1ccc([Si](C)(C)[C@@H]2[C@@H](CC(=O)N(CCO)Cc3ccccc3)O[C@]3(C(=O)N(Cc4ccc(N5CCC5=O)cc4)c4ccccc43)[C@H]2C)cc1`: the composite z-score in assay [1] is -0.0664; in assay [2], 0.461; in assay [3], -0.0226; in assay [4], 0.0667; in [5] it was 0.0102; in assay [6] it was 0.695. For the same compound, the composite z-score in [7] is 0.677; in assay [9], 2.26; in assay [10], -0.0267; in [11], -0.0625; in assay [15] it was 0.628; in assay [17], 0.536. Moreover, the composite z-score in [18] was 0.343; in assay [19], -0.0568; in [20], -0.199. Also, the z-score in [8] is -0.192 (inactive); in assay [12] it was 0.127 (inactive); in assay [13] it was -0.246 (inactive); in assay [14], 1.87 (inactive); in assay [16] it was 1.31 (inactive).
For the compound `COc1ccc(CCNC(=O)[C@@]2(C)c3ccccc3C(=O)N(Cc3cc(C(F)(F)F)cc(C(F)(F)F)c3)[C@H]2c2ccc(CO)cc2)cc1`, the composite z-score in assay [1] was 1.42; in assay [2], 1.35; in [3], 0.383; in assay [4], -0.27; in assay [5], -0.57; in assay [6], 1.73. For the same compound, the composite z-score in assay [7] turned out to be 1.3; in assay [9], 0.169; in assay [10], 1.69; in [11], 1.53; in [15] it was 1.7; in assay [17], 0.795. Moreover, the composite z-score in [18] turned out to be 0.179; in assay [19] it was 0.0336; in assay [20] it was 0.577. In addition, the z-score was -1.62 (inactive) in assay [8]; 0.182 (inactive) in assay [12]; -0.836 (inactive) in assay [13]; 1.09 (inactive) in assay [14]; 1.02 (inactive) in assay [16].
As to `CC(C)C[C@@H]1NC(=O)[C@@H]2C[C@H](C(=O)NCCCC[N+](C)(C)C)[C@H](c3ccc(O)cc3)N2C1=O`, the composite z-score in assay [1] is -0.358; in [2], 1.4; in [3], -0.116; in assay [4] it was 0.639; in [5], 0.113; in [6], 1.54. Also, the composite z-score in assay [7] is 1.32; in assay [9], 0.221; in assay [10] it was 0.319; in [11], 1.53; in [15], 1.76; in assay [17] it was -0.0295. The composite z-score in [18] came to 1.91; in [19] it was 1.02; in [20], 0.0251. The z-score is 0.53 (inactive) in [8]; -0.246 (inactive) in [12]; 0.491 (inactive) in [13]; -1.48 (inactive) in assay [14]; 0.0731 (inactive) in assay [16].
Take `CCCCC(O)C1C=CC2C(=O)NC(=O)C2N1Nc1ccc(Cl)cc1Cl` (stereo not given): the composite z-score is 0.439 in assay [1]; -0.384 in [2]; 0.0127 in assay [3]; 0.612 in [4]; 0.866 in assay [5]; 1.3 in [6]. Besides, the composite z-score is 1.09 in assay [7]; 0.691 in assay [9]; -0.27 in assay [10]; -0.338 in assay [11]; 2.28 in assay [15]; 0.259 in assay [17]. For the same compound, the values for the composite z-score in [18], in assay [19] and in [20] were -0.314, 0.303 and -0.0232, respectively. In addition, the z-score is 0.0812 (inactive) in assay [8]; -25.2 (active) in assay [12]; -8.47 (active) in [13]; -1.58 (inactive) in assay [14]; -1.55 (inactive) in assay [16].
On to `C=CC[C@]1(C(=O)N(C)C)COC(c2ccc(OCCCO)cc2)=N1`, for which the composite z-score in assay [1] was 1.11; in assay [2], 2.23; in [3], 0.23; in assay [4], 0.744; in assay [5] it was 0.221; in assay [6], 1.83. The composite z-score in [7] turned out to be 1.42; in [9] it was 0.459; in [10], 0.0373; in [11], 1.36; in assay [15] it was 2.75; in assay [17], 0.804. Further, the composite z-score in assay [18] was -0.39; in [19] it was -0.338; in [20], 0.367. Besides, the z-score in assay [8] was 0.233 (inactive); in assay [12] it was 0.0794 (inactive); in assay [13], -2.04 (inactive); in assay [14], -0.95 (inactive); in assay [16] it was -1.46 (inactive).
